Values joined by “and” are separate entries in the source; they are usually repeats but may differ in a detail not shown here. Equal values may be shown once. Active and inactive are the calls of the source. How the calls were made is not given here.
Legend:
[1] = liver-stage malaria parasite load reduction – cell-based, known kinase inhibitor set, luminescence, hepatoma host viability (AID 624392); conditions: Plasmodium liver stage in hepatoma cells, luciferase luminescence, concentration not given here; liver cell % of control: measured here: host liver cell viability; parasite % of control: stronger effect = lower value;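 further: infected cells incubated roughly two days before readout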
[2] = altered dexamethasone sensitivity, NF-kB reporter, cell-based, luciferase, IL-1B stimulus (AID 624486); conditions: IL-1B + dexamethasone, luminescence; percent of negative control (+Dex): actives lie on both sides, concentration not given here; z-score: measured here: IL-1B alone, no Dex;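 on percent of negative control (+Dex): 100% = mean signal of vehicle control wells on the plate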
[3] = target: Cellular tumor antigen p53 (Homo sapiens) (UniProt P04637); assay: GFP-p53 level modulators in HPV16+ cells – imaging, known kinase inhibitor set, EGFP/DsRed ratio (AID 1053116); conditions: GFP-p53 stability, stronger effect = higher value; EGFP object count: measured here: GFP-p53 positive objects count;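 further: cells exposed to compounds for 24 h at 37 °C before reading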
Chain of Cellular tumor antigen p53 (Homo sapiens) (P04637 whole entry, looked up): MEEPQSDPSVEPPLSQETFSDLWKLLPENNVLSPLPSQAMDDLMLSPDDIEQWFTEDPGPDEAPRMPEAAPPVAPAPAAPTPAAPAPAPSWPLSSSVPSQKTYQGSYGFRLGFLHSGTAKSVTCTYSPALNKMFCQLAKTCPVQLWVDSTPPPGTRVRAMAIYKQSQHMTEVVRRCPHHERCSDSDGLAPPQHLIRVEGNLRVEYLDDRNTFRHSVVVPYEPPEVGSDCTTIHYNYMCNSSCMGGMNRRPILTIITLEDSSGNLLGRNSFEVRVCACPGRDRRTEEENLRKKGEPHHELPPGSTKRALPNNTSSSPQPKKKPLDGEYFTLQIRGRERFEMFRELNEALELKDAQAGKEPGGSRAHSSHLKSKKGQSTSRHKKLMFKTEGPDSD

[4] = inducers of IRF3 signaling, differentiated THP-1 – cell-based, PMA-stimulated THP-1, luminescence (AID 1053176); conditions: PMA-differentiated THP-1, IRF3 reporter luminescence; stronger effect = higher value

SMILES	liver cell % of control [1]	parasite % of control [1]	percent of negative control (+Dex) [2]	z-score [2]	EGFP object count [3]	EGFP/DsRed ratio [3]	fraction signal [4]
CON=C(c1ccccc1)c1cnn(-c2ccccc2)c1N	121%	79.3% (inactive)	98.5% (inactive)	0.245	3.5	0.128 (inactive)	0.0055 (inactive)
COc1ccc(OC)c(C2=C(c3cn(C)c4ccccc34)C(=O)NC2=O)c1	105%	22.1% (inactive)	99% (inactive)	-0.03	15	0.328 (inactive)	-0.003 (inactive)
O=C1NC(=NCC(CO)c2ccccc2)SC1=Cc1ccc2ncccc2c1 (stereo not given)	106%	72.5% (inactive)	86% (inactive)	-0.105	0.5	0.00131 (inactive)	0.006 (inactive)
Cn1cc(C2=C(c3cn(CCO)c4ccccc34)C(=O)NC2=O)c2ccccc21	89.7%	54.6% (inactive)	124% (inactive)	-1.11	25	0.285 (inactive)	-0.0245 (inactive)
COc1ccc2c(c1)C(c1ccccc1Cl)=Nc1c(n[nH]c1C)N2	81.2%	28.8% (inactive)	92% (inactive)	-0.45	3	0.0722 (inactive)	0.0035 (inactive)
Cn1cc(C2=C(c3c4n(c5ccccc35)CCC(CN)CC4)C(=O)NC2=O)c2ccccc21 (stereo not given)	127%	42.3% (inactive)	94% (inactive)	-0.165	30.5	0.0801 (inactive)	-0.003 (inactive)
COc1ccc(CCN=C2NC(=O)C(=Cc3ccc4ncccc4c3)S2)cc1	99.3%	48.7% (inactive)	100% (inactive)	0.55	3	0.381 (inactive)	0.001 (inactive)
CS(=O)(=O)N1CCC(Nc2ncc(C(=O)c3c(F)cccc3F)c(N)n2)CC1	89.5%	70.6% (inactive)	88.5% (inactive)	-0.28	2	0.123 (inactive)	-0.005 (inactive)
COc1ccc(O)c(C(=O)c2ccc(C(=O)NC3CCCNCC3NC(=O)c3ccncc3)cc2)c1F (stereo not given)	115%	83.5% (inactive)	68.5% (active)	-3.04	10.5	0.105 (inactive)	0.0035 (inactive)
O=C1NC(=NC(CO)c2ccccc2)SC1=Cc1ccc2ncccc2c1 (stereo not given)	113% and 90.5%	71.9% (inactive) and 55.3% (inactive)	102% (inactive) and 96% (inactive)	0.925 and 0.08	4 and 5.5	0.088 (inactive) and 0.122 (inactive)	-0.005 (inactive) and 0.0055 (inactive)
O=C1Nc2ccc(F)cc2C1=Cc1ccc[nH]1	55.9%	14% (inactive)	136% (active)	4.44	23	0.607 (inactive)	-0.014 (inactive)
Cc1ccccc1-n1ncc(C(=O)c2ccccc2)c1N	104%	52.3% (inactive)	120% (inactive)	1.31	5	0.225 (inactive)	-0.0005 (inactive)
Cn1c(=O)c(Cc2ccc(F)cc2F)cc2cnc(NC3CCOCC3)nc21	103%	54.9% (inactive)	98.5% (inactive)	0.48	3	0.139 (inactive)	-0.0055 (inactive)
Cc1cccc2c(C3=C(c4cn(C)c5ccccc45)C(=O)NC3=O)cn(C)c12	91.7%	45.3% (inactive)	98.5% (inactive)	-1.08	24	0.241 (inactive)	-0.0115 (inactive)
COc1ccc(C2=C(c3cn(C)c4ccccc34)C(=O)NC2=O)cc1OC	215%	12.7% (inactive)	100% (inactive)	-0.425	13	0.28 (inactive)	-0.003 (inactive)
COc1cc[nH]c1C=C1C(=O)Nc2ccccc21	116%	24.2% (inactive)	148% (active)	6.7	6	0.263 (inactive)	-0.02 (inactive)
Fc1ccc(-c2c(-c3ccncc3)n(CCN3CCOCC3)c3cccnc23)cc1	113%	63.8% (inactive)	91.5% (inactive)	0.395	1.5	0.18 (inactive)	-0.0075 (inactive)
Cn1cc(C2=C(c3ccc4ccccc4c3)C(=O)NC2=O)c2ccccc21	105%	53.6% (inactive)	94% (inactive)	-0.025	3	0.0576 (inactive)	-0.001 (inactive)
O=C1NC(=O)C(c2c[nH]c3ccccc23)C1c1c[nH]c2ccccc12 (stereo not given)	102%	41.2% (inactive)	100% (inactive)	0.125	2.5	0.0298 (inactive)	-0.0005 (inactive)
CC(Cn1ncnn1)Nc1ncc2cc(Oc3ccc(F)cc3F)c(=O)n(C)c2n1 (stereo not given)	111%	71.1% (inactive)	101% (inactive)	0.455	1.5	0.0437 (inactive)	-0.003 (inactive)

SMILES	liver cell % of control [1]	parasite % of control [1]	percent of negative control (+Dex) [2]	z-score [2]	EGFP object count [3]	EGFP/DsRed ratio [3]	fraction signal [4]
Nc1c(C(=O)c2cccc(C(O)CO)c2)cnn1-c1ccc(F)cc1 (stereo not given)	101%	60.5% (inactive)	110% (inactive)	1.48	4.5	0.197 (inactive)	0.0035 (inactive)
COc1ccc(F)cc1C(=O)c1cnc(NC2CCN(S(C)(=O)=O)CC2)nc1N	97.2%	587% (inactive)	96.5% (inactive)	-0.18	4.5	0.0651 (inactive)	-0.009 (inactive)
O=C1NC(=Nc2ccccc2)SC1=Cc1ccc2ncccc2c1	124%	68.1% (inactive)	98% (inactive)	0.04	3	0.0469 (inactive)	-0.003 (inactive)
OCCn1c(-c2ccncc2)c(-c2ccc(F)cc2)c2ncccc21	114%	46% (inactive)	99.5% (inactive)	0.305	5.5	0.119 (inactive)	-0.0135 (inactive)
Cn1cc(C2=C(c3cn(-c4ccccc4)c4ccccc34)C(=O)NC2=O)c2ccccc21	108%	63.3% (inactive)	99% (inactive)	0.65	3	0.0255 (inactive)	0.01 (inactive)
Cn1cc(C2=C(c3cn(CCN)c4ccccc34)C(=O)NC2=O)c2ccccc21	89.8%	29.9% (inactive)	99% (inactive)	0.435	14.5	0.0574 (inactive)	0.0015 (inactive)
Fc1ccc(-c2c(-c3ccncc3)[nH]c3cccnc23)cc1	141%	1.58% (active)	95% (inactive)	0.075	6	0.15 (inactive)	-0.0095 (inactive)
Cn1cc(C2=C(c3cn(CCCO)c4ccccc34)C(=O)NC2=O)c2ccccc21	101%	33.3% (inactive)	115% (inactive)	-0.1	9.5	0.221 (inactive)	0.0055 (inactive)
O=c1c(Oc2ccc(F)cc2F)cc2cnc(NC3CCOCC3)nc2n1C1CCS(=O)(=O)CC1	120%	83.4% (inactive)	97% (inactive)	-0.26	3	0.101 (inactive)	-0.0075 (inactive)
N#Cc1cccc(C(=O)c2cnn(-c3ccc(F)cc3)c2N)c1	102%	61.7% (inactive)	114% (inactive)	2.75	4.5	0.122 (inactive)	0.01 (inactive)
Cn1c(=O)c(Oc2cccc(F)c2)cc2cnc(NC3CCOCC3)nc21	112%	65.8% (inactive)	101% (inactive)	0.78	4	0.127 (inactive)	0.0015 (inactive)
Nc1c(C(=O)c2ccc(CCCN3CCOCC3)cc2)cnn1-c1ccc(F)cc1	119%	61% (inactive)	106% (inactive)	0.435	2	0.0463 (inactive)	0.001 (inactive)
COCC(N=C1NC(=O)C(=Cc2ccc3ncccc3c2)S1)c1ccccc1 (stereo not given)	98.8%	49.5% (inactive)	98% (inactive)	0.145	6.5	0.249 (inactive)	-0.005 (inactive)
Nc1c(C(=O)c2ccc(-c3cccnc3)cc2)cnn1-c1ccc(F)cc1	93.2%	36.7% (inactive)	112% (inactive)	0.835	5.5	0.226 (inactive)	-0.0025 (inactive)
CN1CCN(c2ccc(Nc3nc(N)c(C(=O)c4ccc5c(c4)OCCO5)s3)cc2)CC1	108%	46.7% (inactive)	138% (inactive)	3.58	4.5	0.151 (inactive)	-0.018 (inactive)
CC(=O)NC(Cc1ccc(OP(=O)(O)O)cc1)C(=O)NC1CCC(=O)N2CCCC(C(=O)NCc3ccc(Cl)cc3)N2C1=O (stereo not given)	96.1%	45.1% (inactive)	95.5% (inactive)	0.05	3.5	0.276 (inactive)	-0.003 (inactive)
Cn1c(=O)c(Oc2ccc(F)cc2F)cc2cnc(NCCS(C)(=O)=O)nc21	117%	60.7% (inactive)	101% (inactive)	0.95	1	0.00515 (inactive)	0.0015 (inactive)
Cn1cc(C2=C(c3cccc(OCC(O)CO)c3)C(=O)NC2=O)c2cc(F)ccc21 (stereo not given)	125%	31.6% (inactive)	97% (inactive)	0.67	8	0.21 (inactive)	-0.0075 (inactive)
Cn1cc(C2=C(c3c4n(c5ccccc35)CCN(C(N)=S)C4)C(=O)NC2=O)c2ccccc21	94.5%	22.4% (inactive)	110% (inactive)	-0.965	36.5	0.211 (inactive)	-0.007 (inactive)
Cn1cc(C2=C(c3c4n(c5ccccc35)CCCC4)C(=O)NC2=O)c2ccccc21	77.8%	85.7% (inactive)	100% (inactive)	0.55	5.5	0.0663 (inactive)	0.0055 (inactive)
